Measured values as given in PubChem BioAssay (EPA / NIEHS).
Activity calls are given as the source filed them. How the source made its calls: active means hit-call score of the fitted dose curve at least 0.9, where 1 is the maximum; inactive means score below 0.9.

What was measured:
[1] = read-out: Monokine induced gamma interferon (MIG), CXCL9 (gene 4283); assay: BSK_hDFCGF_MIG: BioMAP Diversity Plus: hDFCGF Assay for Monokine induced gamma interferon (MIG) Biomarker Activity (AID 2283063); settings: primary human foreskin fibroblasts; actives raise or lower the signal
How it was run: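 Endpoint derived by bidirectional fitting relative to DMSO; MIG quantified via ELISA in primary human foreskin fibroblasts harvested 24 h after dosing.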

[2] = read-out: Matrix Metallopeptidase 1 (MMP1), MMP1 (gene 4312); assay: BSK_hDFCGF_MMP1: BioMAP Diversity Plus: hDFCGF Assay for Matrix Metallopeptidase 1 (MMP1) Biomarker Activity (AID 2283064); settings: primary human foreskin fibroblasts; actives raise or lower the signal
How it was run: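 MMP1 levels quantified by ELISA 24 h after dosing human dermal fibroblast cultures, with parallel SRB total-protein staining for overt cytotoxicity. Data fitted in both directions against DMSO baseline.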

[3] = read-out: Vascular cell adhesion molecule 1 (VCAM1), VCAM1 (gene 7412); assay: BSK_hDFCGF_VCAM1: BioMAP Diversity Plus: hDFCGF Assay for Vascular cell adhesion molecule 1 (VCAM1) Biomarker Activity (AID 2283065); settings: primary human foreskin fibroblasts; actives raise or lower the signal
How it was run: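 Measured after 24 h chemical treatment of primary human skin fibroblasts, VCAM-1 was detected by ELISA and concentration-response analysed in both directions versus DMSO vehicle.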

[4] = read-out: Plasminogen activator inhibitor-1 (PAI1), SERPINE1 (gene 5054); assay: BSK_hDFCGF_PAI1: BioMAP Diversity Plus: hDFCGF Assay for Plasminogen activator inhibitor-1 (PAI1) Biomarker Activity (AID 2283066); settings: primary human foreskin fibroblasts; actives raise or lower the signal
How it was run: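 PAI-1 levels in human dermal foreskin fibroblasts were quantified by ELISA 24 h after dosing, with gain or loss analysed against DMSO. Overt cytotoxicity was checked by sulforhodamine B total-protein staining in parallel cultures.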

[5] = read-out: Interferon-gamma inducible Protein 10 (IP10), CXCL10 (gene 3627); assay: BSK_KF3CT_IP10: BioMAP Diversity Plus: KF3CT Assay for Interferon-gamma inducible Protein 10 (IP10) Biomarker Activity (AID 2283068); settings: primary human keratinocytes with fibroblasts; actives raise or lower the signal
How it was run: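 Signal is secreted/surface IP-10 by ELISA in a human primary skin co-culture of keratinocytes and foreskin fibroblasts, taken 24 h post-dosing; DMSO served as negative control.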

[6] = BSK_KF3CT_SRB: Viability Assessment in the BioMAP Diversity Plus: KF3CT Assay (AID 2283069); settings: primary human keratinocytes with fibroblasts;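 further: read 24 h after compound addition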
How it was run: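 Cytotoxicity was gauged by SRB staining (0.1% SRB, 10% TCA fixation, 560 nm) of parallel cultures at 24 h. The cells were primary human skin keratinocytes co-cultured with fibroblasts, and activity was fitted in both directions against DMSO.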

[7] = read-out: TIMP metallopeptidase inhibitor 2 (TIMP2), TIMP2 (gene 7077); assay: BSK_KF3CT_TIMP2: BioMAP Diversity Plus: KF3CT Assay for TIMP metallopeptidase inhibitor 2 (TIMP2) Biomarker Activity (AID 2283071); settings: primary human keratinocytes with fibroblasts; actives raise or lower the signal
How it was run: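 TIMP-2 measured by ELISA at 24 h in human keratinocyte/fibroblast primary co-cultures exposed to chemicals. Both increases and decreases were fitted against DMSO. Parallel cultures were stained with SRB for total protein as an overt-cytotoxicity check.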

[8] = read-out: Transforming growth factor beta 1 (TGFb1), TGFB1 (gene 7040); assay: BSK_KF3CT_TGFb1: BioMAP Diversity Plus: KF3CT Assay for Transforming growth factor beta 1 (TGFb1) Biomarker Activity (AID 2283072); settings: primary human keratinocytes with fibroblasts; actives raise or lower the signal
How it was run: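 ELISA quantifies TGF-b1 at 24 h post-dose in a primary human skin co-culture of keratinocytes and fibroblasts, with gain or loss judged against DMSO. Parallel SRB total-protein staining flags overt cytotoxicity.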

[9] = read-out: C-C motif chemokine 2 (Homo sapiens) (UniProt P13500); assay: BSK_KF3CT_MCP1: BioMAP Diversity Plus: KF3CT Assay for Monocyte Chemoattractant Protein 1 (MCP1/CCL2) Biomarker Activity (AID 2283073); settings: primary human keratinocytes with fibroblasts; actives raise or lower the signal
How it was run: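 Biomarker MCP-1 is measured by ELISA in primary human keratinocytes co-cultured with foreskin fibroblasts, 24 h after chemical treatment; DMSO serves as the negative control and activity baseline.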

[10] = read-out: Matrix Metallopeptidase 9 (MMP9), MMP9 (gene 4318); assay: BSK_KF3CT_MMP9: BioMAP Diversity Plus: KF3CT Assay for Matrix Metallopeptidase 9 (MMP9) Biomarker Activity (AID 2283074); settings: primary human keratinocytes with fibroblasts; actives raise or lower the signal
How it was run: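 MMP-9 quantified by ELISA after 24 h chemical treatment of primary human skin keratinocyte/fibroblast co-cultures; gain or loss fitted against DMSO, with parallel SRB staining (0.1% SRB, 560 nm) for overt cytotoxicity.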

[11] = read-out: urokinase plasminogen activator (uPA), PLAU (gene 5328); assay: BSK_KF3CT_uPA: BioMAP Diversity Plus: KF3CT Assay for urokinase plasminogen activator (uPA) Biomarker Activity (AID 2283075); settings: primary human keratinocytes with fibroblasts; actives raise or lower the signal
How it was run: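 ELISA read-out of uPA 24 h after dosing human skin keratinocytes co-cultured with foreskin fibroblasts. Signal change fitted both ways relative to DMSO; sulforhodamine B on parallel cultures marks overt cytotoxicity.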

CD40, CD40 (gene 958) = assay: BSK_LPS_CD40: BioMAP Diversity Plus: LPS Assay for CD40 Biomarker Activity (AID 2283076); settings: primary human HUVEC with PBMC; actives raise or lower the signal
How it was run: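 Using a multiplexed primary human co-culture (umbilical vein endothelium plus PBMC), CD40 was read by ELISA 24 h after dosing, with cytotoxicity tracked by sulforhodamine B staining of parallel cultures and activity fitted bidirectionally versus DMSO.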

[12] = read-out: E-selectin (Homo sapiens) (UniProt P16581); assay: BSK_LPS_Eselectin: BioMAP Diversity Plus: LPS Assay for Eselectin Biomarker Activity (AID 2283077); settings: primary human HUVEC with PBMC; actives raise or lower the signal
How it was run: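 Dose chemical onto LPS-driven HUVEC/PBMC co-culture; after 24 h, run ELISA for E-selectin; fit up- and down-going responses relative to DMSO control.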

[13] = read-out: Interleukin-8 (IL8), CXCL8 (gene 3576); assay: BSK_LPS_IL8: BioMAP Diversity Plus: LPS Assay for Interleukin-8 (IL8) Biomarker Activity (AID 2283078); settings: primary human HUVEC with PBMC; actives raise or lower the signal
How it was run: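 In this LPS system, chemical-treated human umbilical vein endothelium/PBMC co-cultures were harvested at 24 h for IL-8 ELISA.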

[14] = BSK_LPS_SRB: Viability Assessment in the BioMAP Diversity Plus: LPS Assay (AID 2283079); settings: primary human HUVEC with PBMC;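 further: total protein by sulforhodamine B absorbance as a cytotoxicity measure; measured one day after compound addition; fitted in both directions against DMSO so loss or gain of signal counts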
How it was run: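 Cytotoxicity endpoint in human endothelial–PBMC co-culture: 24 h exposure, then SRB (0.1%) staining, 560 nm read.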

[15] = read-out: Interleukin-1 alpha (IL1a), IL1A (gene 3552); assay: BSK_LPS_IL1a: BioMAP Diversity Plus: LPS Assay for Interleukin-1 alpha (IL1a) Biomarker Activity (AID 2283080); settings: primary human HUVEC with PBMC; actives raise or lower the signal
How it was run: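 Primary human HUVEC and PBMC co-culture stimulated with LPS is dosed and harvested at 24 h. Both increases and decreases in ELISA-measured IL-1a are scored relative to DMSO.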

[16] = read-out: Monocyte Chemoattractant Protein-1 (MCP1), CCL2 (gene 6347); assay: BSK_LPS_MCP1: BioMAP Diversity Plus: LPS Assay for Monocyte Chemoattractant Protein-1 (MCP1) Biomarker Activity (AID 2283081); settings: primary human HUVEC with PBMC; actives raise or lower the signal
How it was run: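 Values derive from bidirectional fitting against DMSO of ELISA-measured MCP-1 in a human primary endothelial and mononuclear cell co-culture, 24 h after chemical addition under LPS activation.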

[17] = BSK_LPS_PGE2: BioMAP Diversity Plus: LPS Assay for Prostaglandin E2 (PGE2) Biomarker Activity (AID 2283082); settings: primary human HUVEC with PBMC; actives raise or lower the signal
How it was run: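 PGE2 release measured by ELISA in an LPS-activated co-culture of human umbilical vein endothelial cells and peripheral blood mononuclear cells, read at 24 h post-dosing. DMSO served as baseline for bidirectional curve fitting.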

[18] = read-out: Interleukin-1 alpha (IL1a), IL1A (gene 3552); assay: BSK_KF3CT_IL1a: BioMAP Diversity Plus: KF3CT Assay for Interleukin-1 alpha (IL1a) Biomarker Activity (AID 2283070); settings: primary human keratinocytes with fibroblasts; actives raise or lower the signal
How it was run: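 IL-1a was detected by ELISA 24 h after chemical treatment of a co-culture of human skin keratinocytes and foreskin fibroblasts. Gain or loss of signal was fitted against the DMSO baseline.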

Measured: outcome

E-selectin (Homo sapiens), sequence (P16581 whole entry, looked up): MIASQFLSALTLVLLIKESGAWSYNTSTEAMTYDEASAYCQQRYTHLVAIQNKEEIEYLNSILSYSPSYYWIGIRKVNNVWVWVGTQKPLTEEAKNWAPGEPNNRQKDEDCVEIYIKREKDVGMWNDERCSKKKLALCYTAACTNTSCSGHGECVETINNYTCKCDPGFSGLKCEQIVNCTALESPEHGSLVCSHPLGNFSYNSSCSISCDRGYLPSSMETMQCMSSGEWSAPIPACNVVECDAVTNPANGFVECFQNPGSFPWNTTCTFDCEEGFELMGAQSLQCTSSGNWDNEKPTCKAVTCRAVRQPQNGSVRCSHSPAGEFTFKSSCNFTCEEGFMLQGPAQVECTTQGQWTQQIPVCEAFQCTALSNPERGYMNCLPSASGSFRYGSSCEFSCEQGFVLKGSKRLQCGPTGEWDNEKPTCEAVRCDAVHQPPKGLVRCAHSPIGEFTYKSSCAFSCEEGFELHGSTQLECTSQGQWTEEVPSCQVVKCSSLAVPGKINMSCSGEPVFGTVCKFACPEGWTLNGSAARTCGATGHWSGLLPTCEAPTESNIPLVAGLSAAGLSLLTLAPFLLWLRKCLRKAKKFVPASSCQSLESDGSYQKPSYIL

Nc1cccc(N)c1
not listed: [18]
inactive: all other assays above

COC(=O)c1ccccc1O
not listed: [15]
inactive: all other assays above

CC[C@H]1CC[C@H](NCc2cc3c(cc2OC)[C@H]2C[C@H]2C(=O)N3C)[C@H](c2ccccc2)N1
not listed: [15] | [18]
inactive: all other assays above

CC(C)CCO
not listed: [9] | [15] | [18]
inactive: all other assays above
